Test results published in the supplement of paper PMC12494721.
Counter-ions that a name gives are not always drawn.

Experiments:
Conditions in all cases: incubation time: 27 h, anaerobic, 37 °C;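 for the amine columns active = adjusted P below 0.05 in both replicates with a change the same way and a mean fold change under 0.8 or over 1.25; inactive = the rest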
[1] = test system: Clostridium sporogenes DSM 1664; test: growth (OD595) fold change vs plate DMSO controls (fold change (ratio)); higher = more growth
Method in brief: (§1)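 Growth is calculated as fold change against the median of the DMSO control wells on each plate. Readings at 595 nm from anaerobic mGAM cultures (96-well, 27 h, 37 °C) were blank-subtracted, background-corrected with 20 µM compound solutions in water, and converted to OD by a calibration factor of 5. Fold changes above 1.5 were recorded as NA, and results are means of 2 biological replicates.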

[2] = test system: Escherichia coli IAI1; test: as above
Method in brief: as §1

[3] = test system: Klebsiella aerogenes DSM 30053; test: as above
Method in brief: as §1

[4] = test system: Ruminococcus gnavus DSM 108212; test: as above
Method in brief: as §1

[5] = test system: Klebsiella aerogenes DSM 30053; test: fold change of Histamine concentration vs plate DMSO controls (fold change (ratio)); higher = more amine produced, active = hit call of the paper (significant change in both replicates, either direction)
Method in brief: (§2)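 In 80 µL wells, cultures of four gut bacterial strains in mGAM started at OD 0.1 before a 1:1 dilution and grew anaerobically at 37 °C for 27 h. Compounds were added to 20 µM final, except sweeteners at 50 µM final. After extraction of whole cultures with cold acetonitrile/methanol plus 0.1% formic acid and centrifugation, amines were measured by LC–triple-quadrupole MS in dynamic MRM mode against external calibration curves, with within-batch drift correction. Values give fold change over DMSO controls on the same plate, averaged across 2 biological replicates.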

[6] = test system: Clostridium sporogenes DSM 1664; test: fold change of Tryptamine concentration vs plate DMSO controls (fold change (ratio)); higher = more amine produced, active = hit call of the paper (significant change in both replicates, either direction)
Method in brief: as §2

[7] = test system: Ruminococcus gnavus DSM 108212; test: as above
Method in brief: as §2

[8] = test system: Escherichia coli IAI1; test: fold change of Putrescine concentration vs plate DMSO controls (fold change (ratio)); higher = more amine produced, active = hit call of the paper (significant change in both replicates, either direction)
Method in brief: as §2

[9] = test system: Klebsiella aerogenes DSM 30053; test: as above
Method in brief: as §2

[10] = test system: Escherichia coli IAI1; test: fold change of Cadaverine concentration vs plate DMSO controls (fold change (ratio)); higher = more amine produced, active = hit call of the paper (significant change in both replicates, either direction)
Method in brief: as §2

[11] = test system: Klebsiella aerogenes DSM 30053; test: as above
Method in brief: as §2

[12] = test system: Ruminococcus gnavus DSM 108212; test: fold change of 2-Phenylethylamine concentration vs plate DMSO controls (fold change (ratio)); higher = more amine produced, active = hit call of the paper (significant change in both replicates, either direction)
Method in brief: as §2

Row | SMILES | growth [1] | growth [2] | growth [3] | growth [4] | fold change of Histamine concentration [5] | fold change of Tryptamine concentration [6] | fold change of Tryptamine concentration [7] | fold change of Putrescine concentration [8] | fold change of Putrescine concentration [9] | fold change of Cadaverine concentration [10] | fold change of Cadaverine concentration [11] | fold change of 2-Phenylethylamine concentration [12]
1 | CCc1nn(CCCN2CCN(c3cccc(Cl)c3)CC2)c(=O)n1CCOc1ccccc1 [Nefazodone hydrochloride] (20 µM) | 1.05 | 1.01 | 1.17 | 0.822 | 0.853 (inactive) | 0.922 (inactive) | 0.793 (active) | 0.996 (inactive) | 0.996 (inactive) | 1.03 (inactive) | 1.03 (inactive) | 0.824 (inactive)
2 | CO/N=C(\C(=O)N[C@@H]1C(=O)N2C(C(=O)[O-])=C(C[n+]3ccn4ncccc43)CS[C@H]12)c1nsc(N)n1 [Cefozopran hydrochloride] (20 µM) | 0 | 0.102 | 0.153 | 0.0221 | 1.35 (active) | 0.0264 (active) | 0.0903 (active) | 2.2 (active) | 0.898 (inactive) | 2 (active) | 1.05 (inactive) | 0.0687 (active)
3 | NNC(=O)c1ccncc1 [Isoniazid] (20 µM) | 1.22 | 1.01 | 0.936 | 0.727 | 1.03 (inactive) | 1.05 (inactive) | 0.851 (inactive) | 1.03 (inactive) | 0.991 (inactive) | 1.01 (inactive) | 0.988 (inactive) | 0.844 (inactive)
4 | CN1CCCC(CC2c3ccccc3Sc3ccccc32)C1 (stereo not drawn) [Metixene hydrochloride] (20 µM) | 1.02 | 0.988 | 1.02 | 1.25 | 0.998 (inactive) | 1.06 (inactive) | 0.807 (inactive) | 0.956 (inactive) | 1.02 (inactive) | 0.999 (inactive) | 1.01 (inactive) | 0.88 (inactive)
5 | Cn1nnnc1SCC1=C(C(=O)O)N2C(=O)[C@@H](NC(=O)[C@H](O)c3ccccc3)[C@H]2SC1 [Cefamandole sodium salt] (20 µM) | 0 | 0.0343 | 1.08 | 0.971 | 1.04 (inactive) | 0.0204 (active) | 0.141 (active) | 0.968 (inactive) | 1.02 (inactive) | 2.1 (active) | 1.06 (inactive) | 0.118 (active)
6 | CCOC(=O)[C@H](CCc1ccccc1)N[C@@H](C)C(=O)N1[C@H](C(=O)O)C[C@H]2CCCC[C@@H]21 [Trandolapril] (20 µM) | 0.941 | 1.05 | 1.02 | 1.01 | 0.994 (inactive) | 0.989 (inactive) | 1.02 (inactive) | 1.08 (inactive) | 1 (inactive) | 0.978 (inactive) | 0.991 (inactive) | 1.02 (inactive)
7 | O=C(O)Cc1csc(-c2ccc(Cl)cc2)n1 [Fenclozic acid] (20 µM) | 1.01 | 0.949 | 0.979 | 1.1 | 1.05 (inactive) | 1 (inactive) | 1.05 (inactive) | 1.01 (inactive) | 0.985 (inactive) | 0.986 (inactive) | 0.977 (inactive) | 1.1 (inactive)
8 | COc1cc2nc(N3CCN(C(=O)C4CCCO4)CC3)nc(N)c2cc1OC (stereo not drawn) [Terazosin hydrochloride] (20 µM) | 1.07 | 1.02 | 1 | 0.977 | 1.08 (inactive) | 1.03 (inactive) | 0.952 (inactive) | 0.936 (inactive) | 1.03 (inactive) | 1 (inactive) | 1.01 (inactive) | 0.948 (inactive)
9 | CC(=O)OCC(=O)[C@@]1(O)CC[C@H]2[C@@H]3CCC4=CC(=O)CC[C@]4(C)[C@H]3[C@@H](O)C[C@@]21C [Cortisol acetate] (20 µM) | 1.13 | 1.03 | 1.04 | 1 | 0.896 (inactive) | 0.975 (inactive) | 0.979 (inactive) | 0.987 (inactive) | 0.993 (inactive) | 0.97 (inactive) | 1.01 (inactive) | 0.953 (inactive)
10 | CN1CC2c3ccccc3Oc3ccc(Cl)cc3C2C1 (stereo not drawn) [Asenapine maleate] (20 µM) | 1.1 | 0.969 | 1.04 | 0.834 | 0.986 (inactive) | 1.05 (inactive) | 0.905 (inactive) | 1 (inactive) | 1.02 (inactive) | 0.973 (inactive) | 0.998 (inactive) | 0.917 (inactive)
11 | O=C(c1ccc(OCCN2CCCCC2)cc1)c1c(-c2ccc(O)cc2)sc2cc(O)ccc12 [Raloxifene hydrochloride] (20 µM) | 1.19 | 1.08 | 1.04 | 1.2 | 0.986 (inactive) | 0.932 (inactive) | 0.941 (inactive) | 0.976 (inactive) | 1.03 (inactive) | 1.01 (inactive) | 1.01 (inactive) | 0.917 (inactive)
12 | CC(C)Oc1ccc2c(=O)c(-c3ccccc3)coc2c1 [Ipriflavone] (20 µM) | 0.986 | 1.01 | 0.992 | 1.03 | 1 (inactive) | 1.01 (inactive) | 1.04 (inactive) | 0.98 (inactive) | 1.02 (inactive) | 1.04 (inactive) | 0.989 (inactive) | 1.02 (inactive)
13 | CCCOc1cc(N)ccc1C(=O)OCCN(CC)CC [Propoxycaine hydrochloride] (20 µM) | 0.975 | 1.01 | 1 | 1.35 | 0.991 (inactive) | 1.02 (inactive) | 1.05 (inactive) | 0.956 (inactive) | 0.986 (inactive) | 0.967 (inactive) | 1.01 (inactive) | 1.09 (inactive)
14 | CCOC(=O)Nc1ccc(NCc2ccc(F)cc2)nc1N [Flupirtine] (20 µM) | 1.18 | 0.973 | 1.04 | 0.999 | 0.95 (inactive) | 0.95 (inactive) | 1.01 (inactive) | 1.03 (inactive) | 0.993 (inactive) | 1.01 (inactive) | 0.999 (inactive) | 1.03 (inactive)
15 | CCCCN(CCCC)CCC(O)c1cc2c(Cl)cc(Cl)cc2c2cc(C(F)(F)F)ccc12 (stereo not drawn) [Halofantrine hydrochloride] (20 µM) | 1.1 | 1.23 | 1.03 | 1.16 | 0.895 (inactive) | 1.01 (inactive) | 0.756 (active) | 1.17 (inactive) | 0.964 (inactive) | 0.955 (inactive) | 1.01 (inactive) | 0.92 (inactive)
16 | CC[N+](CC)(CC)CCOc1cccc(OCC[N+](CC)(CC)CC)c1OCC[N+](CC)(CC)CC [Gallamine triethiodide] (20 µM) | 1.09 | 1.02 | 1.05 | 0.905 | 0.862 (inactive) | 1.12 (inactive) | 1.09 (inactive) | 1.06 (inactive) | 0.945 (inactive) | 0.947 (inactive) | 1.04 (inactive) | 1.06 (inactive)
17 | CC(C)NCC(O)c1ccc(O)c(O)c1 (single isomer, unassigned; (-)) [(-) Isoproterenol hydrochloride] (20 µM) | 1.02 | 0.976 | 1.15 | 0.899 | 0.874 (inactive) | 1.03 (inactive) | 0.857 (inactive) | 1 (inactive) | 0.996 (inactive) | 0.982 (inactive) | 1.02 (inactive) | 0.814 (inactive)
18 | COc1ccc2[nH]c([S+]([O-])Cc3ncc(C)c(OC)c3C)nc2c1 (stereo not drawn) [Omeprazole] (20 µM) | 1.05 | 0.96 | 1.01 | 1.2 | 0.936 (inactive) | 1.02 (inactive) | 1.01 (inactive) | 0.97 (inactive) | 1.01 (inactive) | 1 (inactive) | 1 (inactive) | 1.02 (inactive)
19 | CCOC(=O)[C@@](C)(N)Cc1ccc(O)c(O)c1 [Methyldopate hydrochloride] (20 µM) | 0.926 | 1.05 | 1.03 | 1.14 | 0.963 (inactive) | 1.04 (inactive) | 1.09 (inactive) | 1.22 (inactive) | 0.975 (inactive) | 0.898 (inactive) | 1.02 (inactive) | 1.07 (inactive)
20 | c1ccc2c(c1)ccc1ccccc12 [Phenanthrene] (20 µM) | 0.976 | 0.992 | 0.975 | 0.96 | 1 (inactive) | 1.02 (inactive) | 1.07 (inactive) | 0.992 (inactive) | 0.817 (inactive) | 0.904 (inactive) | 1.12 (inactive) | 1.09 (inactive)
21 | CC(=O)N(CC(O)CO)c1c(I)c(C(=O)NCC(O)CO)c(I)c(C(=O)NCC(O)CO)c1I (stereo not drawn) [Iohexol] (20 µM) | 1 | 1.02 | 1.04 | 0.911 | 0.958 (inactive) | 0.975 (inactive) | 1.01 (inactive) | 1.02 (inactive) | 0.997 (inactive) | 0.992 (inactive) | 1 (inactive) | 1.01 (inactive)
22 | Cc1ccc(C(C)NC(=O)[C@@H](NC(=O)OC(C)C)C(C)C)cc1 (stereo partly drawn) (20 µM) | 1.07 | 1.02 | 1.04 | 0.999 | 1.02 (inactive) | 1.02 (inactive) | 1.03 (inactive) | 0.974 (inactive) | 1 (inactive) | 1.03 (inactive) | 1.02 (inactive) | 1.07 (inactive)
23 | N=C(N=C(N)N)N1CCOCC1 [Moroxidine hydrochloride] (20 µM) | 0.931 | 1.05 | 1 | 1.39 | 1.11 (inactive) | 0.987 (inactive) | 1.18 (inactive) | 0.989 (inactive) | 1.06 (inactive) | 0.916 (inactive) | 1.09 (inactive) | 1.34 (active)
24 | COc1cc(Nc2c(C#N)cnc3cc(OCCCN4CCN(C)CC4)c(OC)cc23)c(Cl)cc1Cl [Bosutinib] (20 µM) | 0.991 | 0.99 | 1.05 | 1.16 | 0.973 (inactive) | 0.96 (inactive) | 0.942 (inactive) | 1.02 (inactive) | 1 (inactive) | 1.02 (inactive) | 1.01 (inactive) | 0.989 (inactive)
